Bioassay records deposited in PubChem by several laboratories.
FGF22 binding: shifts melting point of recombinant human FGF22. actives 1.5% (n = 340,000). activity (Tm shift, normalised), % at 9.99 µM. AID 651658. Q9HCT0. recombinant FGF22 thermal shift, SYPRO orange fluorescence; percent of sucrose octasulfate shift, DMSO zero;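 active = mean Tm shift, scaled 0 neutral to 100 positive control, at about 1.3% or above, every replicate too, limit read from the data; inconclusive = no clear call, values can overlap the other calls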
Target sequence (Q9HCT0 whole entry, looked up): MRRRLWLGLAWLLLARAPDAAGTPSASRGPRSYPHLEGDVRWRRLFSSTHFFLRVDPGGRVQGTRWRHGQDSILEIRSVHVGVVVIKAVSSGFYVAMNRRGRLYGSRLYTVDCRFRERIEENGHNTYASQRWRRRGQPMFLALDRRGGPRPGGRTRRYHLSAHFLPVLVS
AF4-AF9 inh: blocks AF4 peptide binding to human AF9. P42568. AlphaScreen, biotin-AF4 peptide binding to FLAG-AF9. inhibition, % at 10 µM. actives 0.47% (n = 350,000);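 active = every replicate reaching a set inhibition limit, whatever the replicate mean, cut at about 25% in these data; inconclusive = mean inhibition reaches that limit but some replicates miss it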;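 note: 0% = plate neutral control median and 100% = total signal loss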
esBAF inh: blocks esBAF chromatin remodeling in mouse ES cells; Bmi1-luciferase knock-in reporter, 24 h; 100% = twice the neutral-well signal; reporter increase, % at 12.5 µM; actives 2% (n = 350,000); AID 602393; in the data active = activation above about 40%; inconclusive = no clear call, values can overlap the other calls;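 note: 0% = median of the plate's neutral control wells and 100% = double that signal; a rise in the Bmi1 reporter signal indicates esBAF inhibition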
SMARCA2 act: activators of SMARCA2 function. AID 652017. activation, % at 9.1 µM. MG213 cells, MMTV-luciferase reporter, dexamethasone, overnight. actives 1% (n = 370,000); in the data active = activation above about 7.8%;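 note: 0% = vehicle wells and 100% = reference activator wells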
MITF act: increases MITF-driven TRPM1 promoter luciferase signal. SK-MEL-5 TRPM1-promoter luciferase, 24 h; % of positive control, neutral wells = 0. activation, % at 12.5 µM. actives 0.75% (n = 300,000);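 active = mean activation of at least 80% with every replicate also reaching 80%; inconclusive = mean reaches 80% but some replicate falls short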;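 note: 0% = neutral control wells and 100% = parthenolide positive control wells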
Wnt bcat act: activates Wnt/beta-catenin signaling in a reporter cell assay | actives 1.2% (n = 300,000) | activator, plate reader | activation, % at 9.35 µM; in the data active = activation above about 30%, passing the limit was not always enough; inconclusive = no clear call, values can overlap the other calls;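 note: 0% = neutral control wells and 100% = positive control wells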
Active calls of the source: *; ? = inconclusive; . = not tested or not shown. Sampled rows, rich in hits. Any-hit rate of the full collection: about 4.3%.

SMILES	FGF22 binding	AF4-AF9 inh	esBAF inh	SMARCA2 act	MITF act	Wnt bcat act
Cc1nc(-c2ccccc2)nc2[nH]c(-c3ccccc3)cc(=O)c12	.	.	.	-2	22	6
COc1ccccc1-c1ccc2n(c1=O)C[C@@H]1[C@@H](CO)[C@H](C(=O)N(C)C)N[C@H]21	0	-6	-2	.	.	.
Cc1cc(C)c2c(N)c(C(=O)NNC(=O)c3ccccc3)sc2n1	42	-3	66*	8	37	7
Cc1c(C(=O)N(Cc2ccc(N(C)C)cc2)CC2CCCO2)oc2ccccc12 (stereo not drawn)	0	19	3	5	-8	1
COc1ccc(C(=O)CSc2n[nH]c(=O)[nH]c2=O)cc1	43*	-3	.	1	.	-1
COc1ccc(Nc2nc(CC(C)=O)ns2)cc1	.	.	57*	3	40	.
Cc1ccc(S(=O)(=O)Nc2cccc(-c3ccc(N4CCCCCC4)nn3)c2)cc1C	0	-3	46*	3	58	13
Cn1cccc1C(=O)OCC(=O)N1CCc2ccccc21	0	-1	25	3	100*	53*
CCOC(=O)c1ccc(NC(=O)c2cccc(C)c2[N+](=O)[O-])cc1	0	7	.	0	-5	28
Cc1ccc(/C(N)=N/OC(=O)Cc2cccs2)cc1	.	.	55*	5	111*	.
Cc1csc(NC(=O)c2ccoc2C)n1	.	.	42*	6	.	.
CCS(=O)(=O)N1CC(=O)N2[C@H](CO)[C@@H](c3ccc(C#CCc4ccccc4)cc3)[C@H]2C1	.	9	.	.	.	.
O=C1c2ccccc2-c2nc3ccccc3cc21	0	2	11	4	57	59*
CCNC(=O)C[C@@H]1CC[C@H]2[C@@H](COC[C@@H](O)CN2C(=O)C2CCOCC2)O1	0	-1	-5	.	.	.
O=C(NCc1ccco1)c1ccc(S(=O)(=O)N2CCCCC2)cc1	44*	-1	.	0	-6	1
CC(C)(C)NC(=O)CSc1nc(-c2ccc(F)cc2)cs1	0	-8	.	-2	71	38*
COC(=O)C1=C(Nc2ccccc2NC(=O)c2ccccc2C(=O)O)CSC1	0	.	26	2	-6	41*
CCOC(=O)c1ccc2nc(C)c(CCC(C)=O)c(Cl)c2c1	.	.	63*	1	.	.
O=C(c1ccccc1)c1cnc[nH]1	0	-1	10	-4	18	5
Cc1nn(-c2ccc(N3CCCCC3)nn2)c(C)c1CCC(=O)Nc1cc(F)ccc1F	0	2	63*	4	75	18
Cc1noc(C)c1S(=O)(=O)N(C)C[C@H]1Oc2ccc(NC(=O)C3CC3)cc2CC(=O)N([C@H](C)CO)C[C@H]1C	0	-1	3	.	.	.
O=C(NCC1CC1)[C@@H]1[C@@H](CO)[C@@H]2Cn3c(ccc(-c4cccc(F)c4)c3=O)[C@@H]2N1CC1CCCC1	0	6	2	.	.	.
COc1ccc(/C=C2\SC(=S)N(CC(=O)OCC(=O)Nc3cc(Cl)cc(Cl)c3)C2=O)cc1	0	4	.	-2	5	38*
C[C@@H]1CN([C@H](C)CO)C(=O)c2c(c3ccccc3n2C)-c2ccccc2CO[C@@H]1CN(C)C(=O)[C@@H]1CCCN1C	0	0	7	.	.	.
COc1ccc2c3c(n(C)c2c1)[C@H](CO)NCC31CN(Cc2ccc(F)cc2)C1	0	36*	.	.	.	.
SMILES	FGF22 binding	AF4-AF9 inh	esBAF inh	SMARCA2 act	MITF act	Wnt bcat act
Clc1ccc(-n2nnc(-c3cccnc3Cl)n2)cc1Cl	0	-25	55*	2	95*	30
C[C@H](CO)N1C[C@H](C)[C@H](CN(C)C(=O)Cc2ccccc2)OCc2cn(nn2)CCCC1=O	.	.	3	.	.	.
O=C(Nc1scc(-c2ccccc2)c1C(=O)O)c1ccccc1Cl	37*	2	1	0	3	1
CC[N+](CC)(CCCCS(=O)(=O)[O-])CCNP1(=O)C=C(c2ccccc2)OC(c2ccccc2)=C1	44*	-2	.	-1	-3	2
CN(C)c1ncnc2c1ncn2CCn1cnc2c(N(C)C)ncnc21	0	-1	0	-2	-4	0
O=C(Nc1ccc2nc(-c3ccc(Br)o3)[nH]c2c1)c1ccco1	.	.	65*	7	38	.
Fc1cccc(Cl)c1CN1CCN(c2nc3ccccc3s2)CC1	0	-1	70*	5	77	27
Cc1ccc(C)c(NC(=O)CN(C)C(=O)c2ccc(S(=O)(=O)N(C)c3ccccc3)cc2)c1	0	-1	-1	-1	-5	-2
Cc1cc(C)n(-c2nc3ccccc3c(=O)n2OCC(=O)OCc2ccccc2)n1	.	.	48*	1	-14	2
COc1cc2c(cc1OC)-c1cc(Nc3ccc(F)cc3)nc(=O)n1CC2	0	-1	.	1	21	1
COC(=O)C1SCC2C(=O)N(Cc3ccccc3)CC(=O)N21 (stereo not drawn)	43*	-3	-6	6	-7	0
Cc1ccc(S(=O)(=O)N[C@@H]2C=C[C@H](CC(=O)NCCc3ccncc3)O[C@@H]2CO)cc1	0	-3	2	.	.	.
COc1ccc(S(=O)(=O)Nc2ccc3c(c2)CC(=O)N([C@@H](C)CO)C[C@H](C)[C@@H](CN(C)S(=O)(=O)c2c(C)noc2C)O3)cc1	0	1	0	.	.	.
CCCn1nnc(NC(=O)c2ccc(Br)cc2)n1	.	-35	35	4	57	-4
CC1CCCCC12NC(=O)N(CC(=O)Nc1nccs1)C2=O (stereo not drawn)	43*	2	.	-2	-13	-1
O=C(C1CC1)N1CC[C@@H]2[C@H](CO)Nc3ccc(Br)cc3[C@@H]21	0	0	58*	.	.	.
C[C@H](CO)N1C[C@H](C)[C@H](CN(C)S(=O)(=O)c2ccccc2)Oc2ccc(NC(=O)Nc3ccccc3)cc2CC1=O	0	-7	-4	.	.	.
C[C@H](CO)N1C[C@H](C)[C@H](CN(C)C(=O)Nc2ccc(F)cc2)Oc2ccc(NC(=O)Nc3ccc(C(F)(F)F)cc3)cc2CC1=O	1.2*	1	0	.	.	.
CCCC(=O)Nc1ccc2c(c1)C(=O)N(C)[C@H]1CC[C@H](CC(=O)Nc3ccccc3OC)O[C@@H]1CO2	0	.	1	.	.	.
COc1ccc(C(=O)Nc2ccc3ccccc3c2)cc1OC	0	-1	86*	5	.	15
CO[C@H]1CN(C)C(=O)c2cc(NS(=O)(=O)c3c(C)noc3C)ccc2OC[C@@H](C)NC[C@@H]1C	0	-2	1	.	.	.
COCC(=O)Nc1ccc2c(c1)[C@H]1C[C@H](CC(=O)NCCc3ccccc3)O[C@@H](CO)[C@H]1O2	0	0	16	.	.	.
O=C(COC(=O)c1c(F)cccc1Cl)NC1CCCC1	0	-3	50*	-1	29	3
CC1(C)Cc2c(cnn2-c2ccc(F)cc2)C(NC(=O)c2ccco2)C1 (stereo not drawn)	0	1	19	1	16	0
O=C(NC(=O)c1ccc(F)cc1F)Nc1ccc(Cl)cc1	0	-2	.	6	64	33*
O=C(N/N=C/c1cc([N+](=O)[O-])ccc1O)C1CC1	0	-10	13	-2	-23	2
CCS(=O)(=O)N1[C@H](C#N)[C@@H](c2ccc(C#CC(C)C)cc2)[C@H]1CO	0	1	0	.	.	.
O=C1C(=Cc2ccncc2)CCCc2ccccc21	0	6	0	-4	.	2
